Screening data: PubChem, Johns Hopkins Ion Channel Center
KCNQ2 inh = inhibitors of rat KCNQ2 potassium channel. O88943. CHO-K1 KCNQ2, FluxOR thallium flux, 20 min; hits give low values. B-score at 10 µM. 310,000 tested, 1.1% active;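 active means fluorescence ratio B-score at most minus 3 library SDs, with starting brightness B-score within 2 library SDs, cut at about -5.5 in these data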
Target sequence (O88943 whole entry, looked up): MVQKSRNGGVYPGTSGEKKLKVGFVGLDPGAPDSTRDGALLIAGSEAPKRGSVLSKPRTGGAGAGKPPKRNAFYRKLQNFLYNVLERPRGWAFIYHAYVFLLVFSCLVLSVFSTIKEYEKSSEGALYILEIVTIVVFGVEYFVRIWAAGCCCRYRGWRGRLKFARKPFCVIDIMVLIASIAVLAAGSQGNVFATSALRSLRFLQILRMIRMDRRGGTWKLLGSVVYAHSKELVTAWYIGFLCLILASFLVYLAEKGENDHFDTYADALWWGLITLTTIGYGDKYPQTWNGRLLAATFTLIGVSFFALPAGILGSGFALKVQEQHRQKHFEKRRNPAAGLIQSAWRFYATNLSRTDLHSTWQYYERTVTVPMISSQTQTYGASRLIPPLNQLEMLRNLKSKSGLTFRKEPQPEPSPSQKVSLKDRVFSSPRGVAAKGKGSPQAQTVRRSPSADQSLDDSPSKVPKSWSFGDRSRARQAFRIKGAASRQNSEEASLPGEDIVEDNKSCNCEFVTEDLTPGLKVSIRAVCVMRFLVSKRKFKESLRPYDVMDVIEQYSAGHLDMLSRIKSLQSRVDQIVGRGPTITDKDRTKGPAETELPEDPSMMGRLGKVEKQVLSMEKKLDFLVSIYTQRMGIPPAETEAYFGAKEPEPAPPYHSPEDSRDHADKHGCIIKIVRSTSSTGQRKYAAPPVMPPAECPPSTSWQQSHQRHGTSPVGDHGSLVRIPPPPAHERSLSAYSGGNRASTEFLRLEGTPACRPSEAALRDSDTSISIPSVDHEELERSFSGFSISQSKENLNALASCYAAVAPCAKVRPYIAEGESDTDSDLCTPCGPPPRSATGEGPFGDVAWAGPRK
KCNQ2 enhance = potentiators of rat KCNQ2 potassium channel | O88943 | CHO-K1 KCNQ2, FluxOR thallium flux fluorescence; hits give high values | B-score at 10 µM | 310,000 tested, 0.54% active;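 active means fluorescence ratio B-score at least 3 SD of library B-scores, with initial fluorescence B-score within 3 of them, cut at about 5.3 in these data; same plate scores as AID 2156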;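 further: B-score of peak minus minimum over baseline fluorescence ratio after K+ and Tl+ stimulus; positive B-score means potentiation of KCNQ2 with more thallium influx and brighter signal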
* marks the source's active call; other numbers are inactive results; i = inactive; . = no result given. Sampled rows, rich in hits. Any-hit rate of the full collection: about 1.6%.

SMILES	KCNQ2 inh	KCNQ2 enhance
CC(c1cccs1)N(C(=O)Nc1ccccc1)C1CCCCC1 (centres undefined)	-5.86*	-5.86
COc1ccccc1N1CCN(c2ccc3cc(S(=O)(=O)N4CCCCC4)ccc3n2)CC1	-5.56*	-5.56
COc1ccccc1N(Cc1ccccc1)S(=O)(=O)c1cccc(C(=O)Nc2ccccn2)c1	i	.
CCOCCCNC(=O)/C(C#N)=C/c1ccc(C)o1	i	0.61
CCOC(=O)C1=C(C)NC(=O)NC1c1ccc(-c2ccc(Cl)cc2)o1 (centres undefined)	i	0.05
CCOC(=O)C1(CCCc2ccccc2)CCN(Cc2ccn[nH]2)CC1	i	0.99
Cc1ncc([N+](=O)[O-])n1CCN1C(=O)c2ccccc2C1=O	i	.
COc1ccc(CCN(C)C2CCCN(S(=O)(=O)c3ccccc3)C2)cc1OC (centres undefined)	i	.
O=C(COc1ccc(C(=O)NCC2CCCO2)cc1)Nc1cccc(C(F)(F)F)c1 (centres undefined)	i	.
N/C(=N\OC(=O)CCC1CCCCC1)c1ccc([N+](=O)[O-])cc1	i	0.03
COC(=O)c1c(-c2ccc(F)cc2)csc1NC(=O)C1CCCO1 (centres undefined)	i	0.46
O=[N+]([O-])c1ccc(N2CCC(=NOCc3ccc(Cl)cc3)CC2)cc1	-5.69*	-5.69
COc1cccc(OC)c1OCCCN1CCC(Cc2ccccc2)CC1	i	0.35
COC(=O)c1ccc([N+](=O)[O-])cc1N1C(=O)C2C3CCC(C3)C2C1=O (centres undefined)	i	1.67
Cc1ccc(/C=C/C(=O)c2ccccc(=O)c2O)c(C)c1	i	5.94*
CC(Sc1ncc(C(F)(F)F)cc1Cl)C(=O)NCC1CCCO1 (centres undefined)	i	0.32
Cc1ccc(C)c(NC(=S)NNC(=O)c2cc3c(s2)CCC(C)C3)c1 (centres undefined)	i	11.3*
COc1ccc(-c2cnc3n2CCCCC3)cc1	i	.
O=C(Nc1cccc(Cl)c1)N1N=CCC1c1ccccc1 (centres undefined)	-6.15*	-6.15
N#CC1=C(N)SC(N)=C(C#N)C1c1cccc(O)c1	i	0.44
CCc1cc2c(C)cc(=O)oc2cc1OC(=O)C1CCCN1C(=O)OC(C)(C)C (centres undefined)	-5.97*	-5.97
CCn1nc(C)c(C(=O)Nc2cc(Oc3cc(C)cc(C)c3)cc([N+](=O)[O-])c2)c1C	-5.57*	-5.57
O=C(O)c1ccccc1C(=O)Nc1ccc(-n2nccc2C(F)(F)F)cc1	i	0.18
O=[N+]([O-])c1ccc(CN2CCN(c3ccc([N+](=O)[O-])cc3)CC2)cc1	i	.
COc1cccc(N=C2CC(C)(C)CC(=O)/C2=C(/O)c2ccccc2)c1	i	.
SMILES	KCNQ2 inh	KCNQ2 enhance
Cc1ccccc1COn1nnc2ccc(S(=O)(=O)N3CCOCC3)cc21	-6.66*	-6.66
Cc1oc(-c2cccc(Cl)c2)nc1CN1CCC(C(=O)NC2CC2)CC1	i	1.17
Cc1oc2ccc(O)cc2c1C(=O)c1ccc(Br)cc1	i	.
Cc1nn(C)c(C)c1S(=O)(=O)N(CC(=O)NCCCN1CCC(C)CC1)c1ccc(C(C)C)cc1	i	.
Cc1ccc(CN=c2c([N+](=O)[O-])nn(-c3cccc(Cl)c3)n2O)cc1	i	.
Cc1ccc(F)cc1NC(=O)c1cnccn1	i	0.27
O=C(CCN1CCOCC1)N1c2ccccc2Sc2ccc(Cl)cc21	i	.
N/C(=N\OC(=O)c1cc(-c2ccccc2)nc2ccccc12)c1cccnc1	i	.
CCC1CCCCN1CCCNC(=O)C1CCN(c2nnc(-n3cccc3)s2)CC1 (centres undefined)	i	1.28
CCCCc1ccc(/C(C)=N/Nc2cc(N3CCOCC3)nc(C)n2)cc1	i	.
CC(NC(=O)c1ccc(Br)cc1)C(=O)NC1=NCCS1 (centres undefined)	i	7.41*
Cc1oc2c(c1C(=O)Nc1cccc(C(=O)O)c1)CCCC2	i	5.57*
O=C(Cn1c(=O)n(Cc2ccco2)c(=O)c2c3c(sc21)CCCCC3)c1ccccc1	-5.73*	-5.73
Cc1ccc(Cl)cc1N1CCN(S(=O)(=O)c2c(C)[nH]c(C)c2C(=O)N2CCCCC2)CC1	-7.23*	-7.23
O=C(COC(=O)Cc1ccc(Cl)cc1)Nc1ccc(OC(F)F)cc1	i	.
COc1ccc(C2CC(c3ccccc3)Nc3nc(NC(=O)c4cccs4)nn32)cc1 (centres undefined)	i	0.27
N=c1n(Cc2ccccc2)c2ccccc2n1CC(O)COc1ccc(Cl)cc1Cl (centres undefined)	-5.98*	-5.98
O=C(c1cc(-c2cccnc2)nc2ccccc12)N1CCCc2ccccc21	i	.
COc1ccc(C(CCNCc2ccc(F)cc2)c2ccc(F)cc2)cc1 (centres undefined)	-7.19*	-7.19
COC(=O)c1ccc(/C=N/N2CCN(Cc3ccc(C)cc3C)CC2)cc1	-7.77*	-7.77
Cc1cccc(NC(=O)c2cc(-c3ccc(C)s3)nc3ccccc23)n1	-7.49*	-7.49
Cc1onc(-c2ccccc2)c1C(=O)N/N=C/c1cn(C)c2ccccc12	-6.39*	-6.39
CCc1sc(C(=O)N2CCN(c3ncccn3)CC2)cc1Br	i	.
Oc1ccccc1Nc1nc(NCc2ccccc2)c2ccccc2n1	i	.
CNS(=O)(=O)c1cccc(C(=O)OCC(=O)/C=C2/N(C)c3ccccc3C2(C)C)c1	i	1.33
SMILES	KCNQ2 inh	KCNQ2 enhance
CC(=O)c1cccc(OCc2cc(C(=O)NC3CCN(Cc4ccccc4)CC3)no2)c1	i	6.32*
CCN(CC)CCNC(=O)c1c(C)n(-c2ccccc2)c2cc(Br)c(OC)cc12	-5.84*	-5.84
Cn1nc([N+](=O)[O-])c(C(C#N)c2ccccn2)c(Cl)c1=O (centres undefined)	-5.79*	-5.79
COc1ccc2nc(N=Nc3c(O)ccc4ccccc34)sc2c1	i	8.17*
COC(=O)c1cc(F)c(-n2cncn2)c(F)c1	i	0.25
CCCCC(=O)OCC(=O)N1N=C(c2c[nH]c3ccccc23)C(O)C1c1ccc(OC)cc1 (centres undefined)	i	.
O=C(CSc1nnc(-c2ccccn2)n1Cc1ccco1)c1ccc(Cl)cc1	i	.
CCC(CC)C(=O)c1c[nH]c(C(=O)N2CCN(c3ccccc3)CC2)c1	i	1.85
Cc1ccc(Cn2ccc(NC(=O)c3cc(C4CC4)on3)n2)cc1	i	0.01
C[N+]1(CC(=O)Nc2ccc(F)cc2)CCN(C(=O)c2ccco2)CC1	i	0.02
COC(=O)NNC(=O)c1ccc(C(C)(C)C)cc1	i	.
CC(C)CN1CC(C(=O)O)CC1=O (centres undefined)	i	1.24
Cc1ccc(C)c(N2CCN(C(=O)CCCOc3cc(=O)n(C)c4ccccc34)CC2)c1	-6.43*	-6.43
CCCNC(=S)N1CCC(NC(=O)c2ccc(C)cc2)CC1	-7.28*	-7.28
O=C1CN(C(=O)CNCc2ccc(Cl)cc2)c2ccccc2N1	i	.
CC(C)c1ccc(N2C(=NC(=O)C3CC3)SC3CS(=O)(=O)CC32)cc1 (centres undefined)	i	0.73
CC(NC(=O)c1c(O)c2ccccc2n(C)c1=O)c1ccccc1 (centres undefined)	-5.78*	-5.78
COc1ccccc1OCC(=O)NCCNC(=O)COc1ccccc1OC	i	.
COc1ccc(CNS(=O)(=O)CCNC(=O)c2cccc(OC)c2)cc1	i	0.85
